According to PubChem BioAssay AID2018 (Sanford-Burnham Center for Chemical Genomics, 2009):
Among all 1,200 compounds or so, about 600 (50%) were called active. No stated cut-off is given here; in the data, active means inhibition above about 42%; inactive means the rest. The set was probably picked from earlier hits. This is one part of the list. Measured potencies and affinities stand elsewhere.

target: SUMO-conjugating enzyme UBC9 (Homo sapiens) (UniProt P63279); test: blockers of UBC9-mediated SUMO conjugation – biochemical, AlphaScreen, SUMOylation inhibitor project, confirmation (AID 2018); details: AlphaScreen in vitro SUMOylation assay; at 35 µM; hits give high values
Sequence (P63279 whole entry, looked up): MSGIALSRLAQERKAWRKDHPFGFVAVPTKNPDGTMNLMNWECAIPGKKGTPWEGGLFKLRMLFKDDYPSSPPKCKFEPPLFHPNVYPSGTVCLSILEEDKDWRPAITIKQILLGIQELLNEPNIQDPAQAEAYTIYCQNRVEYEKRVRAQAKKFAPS

inhibition, inactive:
Cc1oc2c(c1C(=O)N1CCC(C)CC1)C(=O)c1ccccc1C2=O 29.2%, CCOc1cc(NC(=S)NCc2ccco2)c(OCC)cc1NC(=O)CC -0.7%, COc1ccc2c(C)c(C(=O)NCC(C)O)oc2c1OC (stereo not drawn) 6.4%, CC(C)(C)c1ccc(C(=O)NNc2cc(N3CCOCC3)nc(N3CCOCC3)n2)cc1 23.5%, COc1cc(/C=C2\C(=O)N(CCC#N)N=C2C)c(Br)cc1OC(C)C -16.2%, CCOC(=O)Cn1c2ccc(OC)cc2c2nc3ccccc3nc21 38.7%, CCC(NC(=O)Nc1ccc(O)cc1)(C(F)(F)F)C(F)(F)F -10.3%, Cc1nc2ccc(NC(=O)NCc3ccco3)cc2s1 -8.1%, S=C(Nc1ccc2nsnc2c1)N1CCCCCC1 28.1%, COc1ccc(C2C3=C(CCCC3=O)Nc3c(-c4ccccc4)c(C)nn32)cc1 (stereo not drawn) 4.2%, Cc1cc(NCCO)c2cc(O)ccc2n1 3%, C=CCNc1nc(NCc2ccccc2)c(C#N)c2c1CN(C)CC2 36.6%, COc1ccc(CC2=C(O)c3ccccc3C(=O)C2=O)cc1 19.6%, CCN(CC)S(=O)(=O)c1cc(C)ccc1SC -1%, c1cc(Nc2ncnc3sc4c(c23)CCC4)ccn1 12.9%, COc1ccc(Cc2n[nH]c(=S)n2NC(=O)Nc2ccc(Cl)c(Cl)c2)cc1 24.4%, CN(C)c1ccc(C(=O)/C=C/c2ccco2)cc1 10.9%, CC(C)(C)OC(=O)c1c(N)n(CCCN2CCCC2=O)c2nc3ccccc3nc12 -0.3%, CC1OC(Nc2cccc3ccccc23)C(O)C(O)C1O (stereo not drawn) 38.7%, N#Cc1c(N)n(CCOC(=O)c2ccc(Cl)cc2)c2nc3ccccc3nc12 -17.7%, COCCNC(=O)CCC1CCN(Cc2ccc(-c3ccccc3)cc2)CC1 -1.3%, COc1ccccc1/C=C/CN1CCN(c2ccccc2)CC1 29.6%, COc1ccc(CNC(=O)c2c(N)n(CCCN3CCOCC3)c3nc4ccccc4nc23)cc1 3.3%, c1ccc(Nc2ccccc2Nc2ccccn2)nc1 -1.2%, N#Cc1c(-c2ccco2)cc(-c2cccnc2)nc1N 26.7%, COc1ccc(C2C(C(C)=O)=C(O)C(=O)N2C)c(OC)c1 (stereo not drawn) -14.2%, NS(=O)(=O)c1cnccc1Nc1ccc(Cl)cc1 -32.2%, O=C(NCc1ccccc1)Nc1cccn(Cc2ccccc2Cl)c1=O 20.8%, CN(C)C=Nc1ccc2nn(-c3ccccc3)nc2c1 -10.8%

inhibition, active:
COc1ccc(-c2csc(NC(=S)NC(=O)/C=C/c3ccco3)n2)cc1OC 74.2%, O=C(O)CN1C(=O)/C(=C\c2cc([N+](=O)[O-])ccc2OCc2ccccc2Cl)SC1=S 63%, O=[N+]([O-])c1cc(CN2CCN(c3cccc(C(F)(F)F)c3)CC2)c2cccnc2c1O 64.3%, CCOc1cc(CNc2ccccc2SC)ccc1O 65.8%, Nc1ccc(N2CCCCC2)c2nonc12 78.2%, NN1C(=O)/C(=C\c2ccco2)SC1=S 56%, CCc1ccc(OCC(=O)N/N=C2\CC(=O)c3ccccc32)cc1 100%, NNC(=O)c1oc2nc(-c3ccco3)cc(-c3ccco3)c2c1N 56.6%, NC(=O)c1ccc(N=C2C(=O)Nc3ccc([N+](=O)[O-])cc32)cc1 102%, O=[N+]([O-])c1ccc(-c2ccc(C=Nc3cccc4ccccc34)o2)cc1 58.3%, CCOC(=O)c1c(C)oc2c1c(C=NCCO)c(O)c1ccccc12 99.7%, COC1=C(Nc2ccccc2OC)C(=O)c2ccccc2C1=O 96.4%, COc1cccc(C(c2c(C)[nH]n(-c3ccccc3)c2=O)c2c(C)[nH]n(-c3ccccc3)c2=O)c1OC 89.3%, O=C(O)CSc1cc(C(=O)c2ccccc2O)cn2c(=O)c3c(-c4ccccc4)csc3nc12 99.2%, Cc1ccc(N/N=C2\CC(=O)c3ccccc32)cc1Cl 78.3%, COc1ccc(C(=O)CSc2nnc(-c3ccco3)c(-c3ccco3)n2)cc1 43%, COc1ccc2nc(-c3ccco3)c(-c3ccco3)nc2c1 76.8%, COc1ccc(OC)c(S(=O)(=O)NCCc2cn3ccsc3n2)c1 44.5%, Fc1cccc(Cl)c1C1Nc2cccc3cccc(c23)N1 53.9%
